According to PubChem BioAssay (NCATS):
Records with an inconclusive call do not appear. The source made the active and inactive calls. Unless noted, calls come from the whole dose curve; as a rule, active = well fitted curve in either direction with a large enough effect (not every such curve was filed as active); inconclusive = small, poorly fitted or top-dose-only effect, or another doubt; inactive = flat fitted curve, though single readings scatter.

How the values were obtained:
[1] = biological target: Lysosomal acid glucosylceramidase (Homo sapiens) (UniProt P04062); test: Glucocerebrosidase-p2 (AID 348; in the data active = potency below about 10 µM; note: potency is the fitted concentration of half-maximal effect); conditions: purified GBA, blue fluorogenic substrate, 40 min
In short: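 Compounds titrated from 0.6 nM upwards against 0.2 nM enzyme in pH 5.9 citric acid/KH2PO4, taurocholate, tween-20; blue fluorogenic substrate 80 uM, 40 min room temperature, stopped and read Ex 365/Em 440 for AC50.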

[2] = AP1 Signaling Pathway (AID 357); conditions: ME-180 AP-1-bla reporter, EGF-induced, beta-lactamase ratio, 5 h; at 7.69 µM (top of the series) unless noted;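 note: ME-180 reporter cells stimulated with EGF at its EC50 level; % is set by controls: 0 for no effect and ±100 for the full control effect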
In short: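 In this screen, ME-180 cells in Opti-MEM with 0.5% dialyzed FBS received EC50 EGF and compound titrations for 5 h. AP-1 reporter beta-lactamase was detected via CCF4 ratio, giving AC50 for positive and negative modulators.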

[3] = biological target: Cytochrome P450 1A2 (Homo sapiens) (UniProt P05177); test: p450-cyp1a2 (AID 410; calls by dose curve; note: potency is the fitted concentration of half-maximal effect;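 for activity change, negative = inhibition: -100% = full effect of reference inhibitor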); conditions: recombinant CYP1A2, luciferin-ME demethylation, luminescence; series mostly up to 57 µM
In short: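 Inhibition was calculated relative to 57 uM furafylline (full inhibition). The reaction used human CYP1A2 at 20nM with Luciferin-ME at its Km, 100uM, driven by an NADPH-regenerating system for 60 min at room temperature.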

[4] = NFAT Signaling Pathway (AID 444); conditions: Jurkat NFAT-bla M1, carbachol, beta-lactamase ratio, 5 h; at 7.69 µM (top of the series) unless noted;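 note: carbachol stimulus at about its EC50 of 1 µM final; % is set by controls: 0 for no effect and ±100 for the full control effect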
In short: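 Read-out: CCF4 FRET ratio (460 nm/530 nm) after 1 h RT dye loading, used for %activity and AC50 from titration series. Cells: Jurkat NFAT-β-lactamase/M1 line, treated with compound plus 1 uM carbachol for 5 h, 37 °C.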

[5] = Stat Signaling Pathway (AID 446); conditions: ME-180 SIE beta-lactamase reporter, IL-6 stimulated, 5 h; at 7.69 µM (top of the series) unless noted;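 note: ME-180 cervical cancer cells given 40 pM IL-6 alongside compound; SIE-controlled beta-lactamase reporter measured as 460/530 nm FRET emission ratio; % is set by controls: 0 for no effect and ±100 for the full control effect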
In short: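 IL-6/STAT signaling read in ME-180 cells via an SIE beta-lactamase reporter. Stimulus was 40 pM IL-6 (its AC50) for 5 hrs, so both activation and inhibition register.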

[6] = biological target: Glucocorticoid receptor (Homo sapiens) (UniProt P04150); test: GR-EFC Redistribution (AID 451; calls by dose curve; note: potency is the fitted concentration of half-maximal effect); conditions: CHO-K1 GR-EFC translocation, beta-gal luminescence, 2 h
In short: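 Translocation of GR-ED fusion to nuclear EA restores b-gal, read by luminescence after 1 h room-temperature detection. Engineered CHO-K1 biosensor cells, 1,000/well, exposed 2 h at 37 C to titrations up to 46 uM final.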

[7] = biological target: Mitogen-activated protein kinase 10 (Mus musculus) (UniProt Q61831); test: JNK3 AlphaScreen Assay (AID 530); conditions: JNK3 lysate, c-Jun phosphorylation; series mostly up to 57.1 µM;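 note: kinase came from lysate of stimulated human HepG2 cells; signal reports phosphorylation of biotinylated GST-cJun 1-79 at Ser73 with 10 µM ATP; % is set by controls: 0 for no effect and ±100 for the full control effect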
In short: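 Room-temperature AlphaScreen kinase assay; pre-activated HepG2 lysate as JNK3 source, biotin-GST-cJun(1-79) substrate, 10 uM ATP, compound 15 min preincubation.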

[8] = biological target: 3',5'-cyclic-AMP phosphodiesterase 4B (Homo sapiens) (UniProt Q07343); test: qHTS Assay for Inhibitors of PDE-IV (AID 607; active = well fitted activation curve with a large enough effect in the main read-out, with a control signal flat, not every such curve was filed as active; note: % of control where 0% means no effect); conditions: HEK293 ACTOne CNG channel cells, membrane potential fluorescence; series mostly up to 22.9 µM
In short: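 Live HEK293 cells with a modified cyclic nucleotide-gated (CNG) channel report intracellular cAMP via membrane-potential dye fluorescence (ex 535/em 590 nm). Endogenous PDE-IV was targeted. Compounds were tested at up to 22.9 uM final; RO 20-1724 100 uM served as control.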

[9] = biological target: Cytochrome P450 3A4 (Homo sapiens) (UniProt P08684); test: qHTS Assay for Inhibitors and Substrates of Cytochrome P450 3A4 (AID 884; active = well fitted curve in the direction sought with a large enough effect; an effect the other way counts as inactive or inconclusive; note: nearly all actives have a fitted effect of over 50% in size; note: potency is the fitted concentration of half-maximal effect); conditions: recombinant CYP3A4, Luciferin-PPXE luminescence; series mostly up to 57.1 µM
In short: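 20 nM human CYP3A4 with 25 uM Luciferin-PPXE (at KM) in 200 mM KPO4, preincubated 10 min with compound; NADPH regeneration started a 60 min RT reaction. Luciferin detected by luminescence, normalized to 57 uM ketoconazole as full inhibition.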

[10] = biological target: Cytochrome P450 3A4 (Homo sapiens) (UniProt P08684); test: qHTS Assay for Activators of Cytochrome P450 3A4 (AID 885; active = well fitted curve in the direction sought with a large enough effect; an effect the other way counts as inactive or inconclusive; note: nearly all actives have a fitted effect of over 65% in size; note: potency is the fitted concentration of half-maximal effect); conditions: recombinant CYP3A4, Luciferin-PPXE luminescence, 60 min; series mostly up to 57.1 µM
In short: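 Quantitative HTS format: compounds preincubated with 20nM human CYP3A4 and Luciferin-PPXE substrate at KM, reaction started by NADPH regeneration, stopped after 60 min, luciferase luminescence read 20 min later.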

[11] = Primary qHTS for small molecule stabilizers of the endoplasmic reticulum resident proteome: Secreted ER Calcium Modulated Protein (SERCaMP) assay (AID 1508630; active = well fitted curve in the direction sought with a large enough effect; an effect the other way counts as inactive or inconclusive; note: % is set by controls: 0 for no effect and ±100 for the full control effect); conditions: SH-SY5Y GLuc-SERCaMP (Gaussia luciferase released on ER calcium loss) secretion, thapsigargin, luminescence; series mostly up to 38.4 µM
In short: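 GLuc-SERCaMP-expressing SH-SY5Y cells, pretreated 16 h with compound, are challenged with thapsigargin to empty ER calcium stores; after 4 h, coelenterazine is added directly to the medium and luminescence is imaged.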

[12] = biological target: Cytochrome P450 2C9 (Homo sapiens) (UniProt P11712); test: qHTS Assay for Inhibitors and Substrates of Cytochrome P450 2C9 (AID 883; active = well fitted curve in the direction sought with a large enough effect; an effect the other way counts as inactive or inconclusive; note: % is set by controls: 0 for no effect and ±100 for the full control effect; nearly all actives have a fitted effect of over 60% in size); conditions: recombinant CYP2C9, luciferin-H luminescence, 60 min; series mostly up to 57.1 µM
In short: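 Luminescent read-out of deoxyluciferin hydroxylation, normalized to 57uM sulphaphenazole (AC100). Reaction: 10nM enzyme, 100uM Luciferin-H (equal to KM), 25mM KPO4, 10 min compound preincubation, then 60 min with NADPH regeneration, both at 37C.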

[13] = biological target: Cytochrome P450 2D6 (Homo sapiens) (UniProt P10635); test: qHTS Assay for Inhibitors and Substrates of Cytochrome P450 2D6 (AID 891; active = well fitted curve in the direction sought with a large enough effect; an effect the other way counts as inactive or inconclusive;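 note: luciferin methyl ether substrate demethylated by CYP2D6 with NADPH regeneration; % is set by controls: 0 for no effect and ±100 for the full control effect; nearly all actives have a fitted effect of over 60% in size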); conditions: recombinant CYP2D6, luciferin-ME EGE luminescence; series mostly up to 57.1 µM
In short: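 Human CYP2D6 (5 nM) with 30 uM Luciferin-ME EGE (at Km) in 100 mM KPO4, compound preincubated 10 min, then NADPH regeneration system for 60 min at room temperature. Luciferin read by luminescence; normalized to 1.43 uM quinidine.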

[14] = biological target: Cytochrome P450 2C19 (Homo sapiens) (UniProt P33261); test: qHTS Assay for Inhibitors and Substrates of Cytochrome P450 2C19 (AID 899; active = well fitted curve in the direction sought with a large enough effect; an effect the other way counts as inactive or inconclusive; note: % is set by controls: 0 for no effect and ±100 for the full control effect; nearly all actives have a fitted effect of over 60% in size); conditions: recombinant CYP2C19, luciferin-H EGE luminescence; series mostly up to 57.1 µM
In short: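 Luminescence readout of luciferin formed from 10uM Luciferin-H EGE (KM level) by 5 nM CYP2C19 in 50mM KPO4. 60 min NADPH-driven reaction at 37C after 10 min compound preincubation; data scaled to 57uM ketoconazole inhibition.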

[15] = qHTS Assay for Identification of Small Molecule Agonists for Hypoxia Response Element Signaling Pathway (AID 914; active = well fitted activation curve with a large enough effect in the signal ratio, with a control signal flat, not every such curve was filed as active; the % refers to the signal ratio; note: % of control where 0% means no effect); conditions: ME-180 (cervical carcinoma) HRE-bla reporter, beta-lactamase ratio, CoCl2, 17 h; activation: hits give high values
In short: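 In Opti-MEM containing 0.5% dialyzed FBS and 10 mM HEPES, ME-180 HRE-bla cells received a compound titration and EC50 CoCl2. They were incubated 17 hours, then CCF4-loaded 2.5 hours at room temperature before ratio reading.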

Chain of Lysosomal acid glucosylceramidase (Homo sapiens) (P04062 whole entry, looked up): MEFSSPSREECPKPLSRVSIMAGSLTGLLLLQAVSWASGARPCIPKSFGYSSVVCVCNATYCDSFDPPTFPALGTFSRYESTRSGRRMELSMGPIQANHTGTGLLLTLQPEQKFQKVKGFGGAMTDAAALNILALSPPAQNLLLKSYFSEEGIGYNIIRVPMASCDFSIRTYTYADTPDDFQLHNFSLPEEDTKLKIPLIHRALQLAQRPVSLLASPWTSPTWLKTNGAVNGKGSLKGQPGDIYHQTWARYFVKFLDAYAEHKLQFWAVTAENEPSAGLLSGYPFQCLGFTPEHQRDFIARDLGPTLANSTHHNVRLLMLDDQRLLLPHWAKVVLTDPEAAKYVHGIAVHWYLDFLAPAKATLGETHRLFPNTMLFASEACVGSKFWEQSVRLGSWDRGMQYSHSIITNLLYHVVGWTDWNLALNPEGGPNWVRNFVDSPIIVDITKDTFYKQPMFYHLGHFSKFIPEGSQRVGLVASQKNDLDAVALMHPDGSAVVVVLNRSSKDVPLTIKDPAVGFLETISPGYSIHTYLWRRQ
Chain of 3',5'-cyclic-AMP phosphodiesterase 4B (Homo sapiens) (Q07343 whole entry, looked up): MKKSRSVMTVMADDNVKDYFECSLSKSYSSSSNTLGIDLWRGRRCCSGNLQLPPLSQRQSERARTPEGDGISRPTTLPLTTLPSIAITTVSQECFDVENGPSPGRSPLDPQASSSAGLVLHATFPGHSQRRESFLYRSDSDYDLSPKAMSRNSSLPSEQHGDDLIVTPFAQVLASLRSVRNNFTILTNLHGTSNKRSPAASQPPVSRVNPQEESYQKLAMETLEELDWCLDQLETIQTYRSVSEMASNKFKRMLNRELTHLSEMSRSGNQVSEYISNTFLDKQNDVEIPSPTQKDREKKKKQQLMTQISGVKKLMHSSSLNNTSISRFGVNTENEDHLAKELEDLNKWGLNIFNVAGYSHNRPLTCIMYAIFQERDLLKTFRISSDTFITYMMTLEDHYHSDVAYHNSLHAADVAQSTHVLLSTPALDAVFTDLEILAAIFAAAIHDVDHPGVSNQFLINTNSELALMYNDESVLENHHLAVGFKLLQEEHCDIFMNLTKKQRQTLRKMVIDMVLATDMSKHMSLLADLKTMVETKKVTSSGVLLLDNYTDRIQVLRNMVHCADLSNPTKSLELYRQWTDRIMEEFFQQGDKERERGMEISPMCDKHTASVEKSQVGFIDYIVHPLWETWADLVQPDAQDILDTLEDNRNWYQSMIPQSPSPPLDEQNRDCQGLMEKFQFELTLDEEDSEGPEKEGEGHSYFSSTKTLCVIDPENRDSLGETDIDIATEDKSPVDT
Chain of Cytochrome P450 1A2 (Homo sapiens) (P05177 whole entry, looked up): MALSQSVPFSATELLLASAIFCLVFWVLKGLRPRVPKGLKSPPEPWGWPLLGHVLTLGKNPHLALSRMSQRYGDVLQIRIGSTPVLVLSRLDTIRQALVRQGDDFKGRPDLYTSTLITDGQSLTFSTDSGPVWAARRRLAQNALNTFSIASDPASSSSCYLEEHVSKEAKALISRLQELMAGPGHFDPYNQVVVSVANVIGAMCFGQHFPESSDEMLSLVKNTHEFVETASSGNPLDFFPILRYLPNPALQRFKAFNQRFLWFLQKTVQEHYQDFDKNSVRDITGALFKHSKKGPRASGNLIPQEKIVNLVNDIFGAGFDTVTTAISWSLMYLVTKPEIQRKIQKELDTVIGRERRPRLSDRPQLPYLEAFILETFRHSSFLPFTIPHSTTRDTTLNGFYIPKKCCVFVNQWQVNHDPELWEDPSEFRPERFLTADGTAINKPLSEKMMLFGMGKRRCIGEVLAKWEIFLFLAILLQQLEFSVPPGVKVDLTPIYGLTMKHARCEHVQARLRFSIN
Chain of Glucocorticoid receptor (Homo sapiens) (P04150 whole entry, looked up, the tested form may be a part): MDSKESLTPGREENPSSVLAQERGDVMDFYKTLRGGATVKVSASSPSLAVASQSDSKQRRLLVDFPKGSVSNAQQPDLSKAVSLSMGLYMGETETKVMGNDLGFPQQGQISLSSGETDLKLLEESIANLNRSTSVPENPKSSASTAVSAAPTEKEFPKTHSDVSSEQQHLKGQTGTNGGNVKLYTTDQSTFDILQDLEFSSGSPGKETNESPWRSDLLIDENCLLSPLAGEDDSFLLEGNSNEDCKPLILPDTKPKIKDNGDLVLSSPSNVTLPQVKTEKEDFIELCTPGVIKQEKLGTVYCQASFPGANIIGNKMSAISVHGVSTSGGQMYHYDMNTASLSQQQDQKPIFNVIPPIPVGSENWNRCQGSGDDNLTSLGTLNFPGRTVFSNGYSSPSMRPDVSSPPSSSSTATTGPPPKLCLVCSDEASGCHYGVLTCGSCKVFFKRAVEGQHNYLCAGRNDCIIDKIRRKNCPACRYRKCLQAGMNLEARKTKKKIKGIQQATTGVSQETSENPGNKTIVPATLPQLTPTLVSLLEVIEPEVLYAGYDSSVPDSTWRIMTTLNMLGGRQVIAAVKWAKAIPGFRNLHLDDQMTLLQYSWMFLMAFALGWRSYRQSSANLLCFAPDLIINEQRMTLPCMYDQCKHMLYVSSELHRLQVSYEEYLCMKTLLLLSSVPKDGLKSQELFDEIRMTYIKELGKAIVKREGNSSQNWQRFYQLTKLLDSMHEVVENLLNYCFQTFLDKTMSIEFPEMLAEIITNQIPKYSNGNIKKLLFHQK
Chain of Cytochrome P450 3A4 (Homo sapiens) (P08684 whole entry, looked up): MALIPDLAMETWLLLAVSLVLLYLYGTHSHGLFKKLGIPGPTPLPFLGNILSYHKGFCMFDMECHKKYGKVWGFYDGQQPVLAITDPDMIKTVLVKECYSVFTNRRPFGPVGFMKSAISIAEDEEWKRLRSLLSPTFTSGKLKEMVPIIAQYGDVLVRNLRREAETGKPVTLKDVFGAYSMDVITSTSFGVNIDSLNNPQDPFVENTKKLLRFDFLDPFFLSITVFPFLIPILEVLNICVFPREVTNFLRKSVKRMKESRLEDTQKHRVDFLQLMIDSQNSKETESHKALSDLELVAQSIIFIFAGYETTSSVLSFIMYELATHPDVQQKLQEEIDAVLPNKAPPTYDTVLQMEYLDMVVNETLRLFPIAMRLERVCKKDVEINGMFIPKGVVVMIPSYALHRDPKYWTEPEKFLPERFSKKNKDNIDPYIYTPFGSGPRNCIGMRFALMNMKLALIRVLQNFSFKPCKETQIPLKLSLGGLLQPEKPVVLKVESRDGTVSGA
Chain of Cytochrome P450 2D6 (Homo sapiens) (P10635 whole entry, looked up): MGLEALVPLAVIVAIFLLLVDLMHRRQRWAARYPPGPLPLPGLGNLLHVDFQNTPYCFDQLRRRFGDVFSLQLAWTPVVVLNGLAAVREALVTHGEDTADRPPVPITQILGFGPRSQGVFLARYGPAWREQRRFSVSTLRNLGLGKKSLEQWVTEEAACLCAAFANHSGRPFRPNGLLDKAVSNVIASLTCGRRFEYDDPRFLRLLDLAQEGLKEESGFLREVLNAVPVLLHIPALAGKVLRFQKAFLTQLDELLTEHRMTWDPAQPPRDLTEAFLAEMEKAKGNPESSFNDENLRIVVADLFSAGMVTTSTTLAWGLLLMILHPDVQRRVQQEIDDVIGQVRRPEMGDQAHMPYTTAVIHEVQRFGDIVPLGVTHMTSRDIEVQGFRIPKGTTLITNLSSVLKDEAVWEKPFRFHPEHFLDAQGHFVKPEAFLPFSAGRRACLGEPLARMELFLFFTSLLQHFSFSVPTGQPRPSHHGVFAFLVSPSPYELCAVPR
Chain of Cytochrome P450 2C9 (Homo sapiens) (P11712 whole entry, looked up): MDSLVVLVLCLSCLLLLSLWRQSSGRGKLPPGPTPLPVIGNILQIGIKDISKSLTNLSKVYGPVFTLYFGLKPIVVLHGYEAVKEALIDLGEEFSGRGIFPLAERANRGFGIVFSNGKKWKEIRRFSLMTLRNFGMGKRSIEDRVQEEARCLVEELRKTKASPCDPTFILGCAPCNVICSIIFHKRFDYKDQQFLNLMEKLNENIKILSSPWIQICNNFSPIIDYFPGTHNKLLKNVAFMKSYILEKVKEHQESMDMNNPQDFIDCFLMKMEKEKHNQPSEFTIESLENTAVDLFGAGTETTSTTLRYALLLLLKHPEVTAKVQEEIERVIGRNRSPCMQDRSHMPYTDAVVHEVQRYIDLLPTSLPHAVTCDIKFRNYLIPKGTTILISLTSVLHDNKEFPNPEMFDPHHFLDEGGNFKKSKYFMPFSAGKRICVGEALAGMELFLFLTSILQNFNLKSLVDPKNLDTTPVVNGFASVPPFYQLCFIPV
Chain of Cytochrome P450 2C19 (Homo sapiens) (P33261 whole entry, looked up): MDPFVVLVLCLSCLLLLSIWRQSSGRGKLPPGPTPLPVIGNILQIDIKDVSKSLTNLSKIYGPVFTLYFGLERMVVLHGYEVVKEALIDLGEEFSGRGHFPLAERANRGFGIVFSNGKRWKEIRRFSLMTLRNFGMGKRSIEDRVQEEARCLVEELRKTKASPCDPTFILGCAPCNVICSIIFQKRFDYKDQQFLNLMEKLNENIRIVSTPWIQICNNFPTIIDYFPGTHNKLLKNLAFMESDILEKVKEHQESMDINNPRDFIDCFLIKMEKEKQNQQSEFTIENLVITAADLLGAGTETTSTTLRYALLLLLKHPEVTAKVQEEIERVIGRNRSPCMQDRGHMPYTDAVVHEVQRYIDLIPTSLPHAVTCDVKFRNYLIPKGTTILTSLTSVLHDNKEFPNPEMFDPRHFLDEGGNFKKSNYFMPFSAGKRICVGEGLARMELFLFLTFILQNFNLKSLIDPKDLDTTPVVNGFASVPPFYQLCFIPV

O=S(=O)(c1ccccc1)N1CCC2(CCCN(c3cccc(-c4ccccc4)c3)C2)CC1
inactive: Potency [1] > 11.4 µM | activity change, negative = inhibition [2] 7.43% | Potency [3] | activity change, negative = inhibition [4] -13.9% | activity, negative = inhibition [5] -0.269% | Potency [6] > 46 µM | Potency [7] | Potency [8] | Potency [10] | outcome [11]
active: Potency [9] 3.98 µM

O=C(c1ccco1)N1CCC2(CC1)CCN(c1ccc(-c3ccccc3)cc1)CC2
inactive: Potency [1] > 11.4 µM | activity change, negative = inhibition [2] -1.18% | Potency [3] | activity change, negative = inhibition [4] 17.6% | activity, negative = inhibition [5] -2.58% | Potency [6] > 46 µM | Potency [7] | Potency [8] | Potency [9] | outcome [11]

N#Cc1cccc(NC(=O)N2CC[C@@]3(CCCN(C(=O)c4cc(C(F)(F)F)cc(C(F)(F)F)c4)C3)C2)c1
inactive: Potency [1] > 11.4 µM | activity change, negative = inhibition [2] 3.48% | Potency [3] | activity change, negative = inhibition [4] 5.16% | activity, negative = inhibition [5] -10.2% | Potency [6] > 46 µM | Potency [7] | Potency [8] | Potency [12] | Potency [9] | Potency [13] | Potency [14] | outcome [11]

COc1ccc(C(=O)N2CCC3(CC2)CCN(c2ncccn2)CC3)cc1
active: Potency [10] 5.01 µM
inactive: Potency [1] > 11.4 µM | activity change, negative = inhibition [2] 3.18% | Potency [3] | activity change, negative = inhibition [4] 0.535% | activity, negative = inhibition [5] 4.32% | Potency [6] > 46 µM | Potency [7] | Potency [8] | Potency [9] | outcome [11]

COC(=O)N1CCC[C@@]2(CCN(C(=O)Nc3ccc(OC)cc3)C2)C1
inactive: Potency [1] > 11.4 µM | activity change, negative = inhibition [2] -11% | Potency [3] | activity change, negative = inhibition [4] -1.85% | activity, negative = inhibition [5] 3.7% | Potency [6] > 46 µM | Potency [7] | Potency [8] | Potency [10] | outcome [11]

COC(=O)N1CCC2(CC1)CCN(c1ncccn1)CC2
inactive: Potency [1] > 11.4 µM | activity change, negative = inhibition [2] 3.11% | Potency [3] | activity change, negative = inhibition [4] -23.4% | activity, negative = inhibition [5] -4.92% | Potency [6] > 46 µM | Potency [7] | Potency [8] | Potency [9] | outcome [11]
active: Potency [10] 15.8 µM

COc1ccc(C(=O)N2CCC[C@@]3(CCN(C(=O)Nc4cccc(C#N)c4)C3)C2)cc1
inactive: Potency [1] > 11.4 µM | activity change, negative = inhibition [2] -11.5% | Potency [3] | activity change, negative = inhibition [4] 16.6% | activity, negative = inhibition [5] 1.52% | Potency [6] > 46 µM | Potency [7] | Potency [8] | Potency [10] | outcome [11]
active: Potency [9] 7.94 µM

Cc1noc(C)c1C(=O)N1CCC[C@@]2(CCN(Cc3ccc(C#N)cc3)C2)C1
inactive: Potency [1] > 11.4 µM | activity change, negative = inhibition [2] -6.54% | Potency [3] | activity change, negative = inhibition [4] 17.1% | activity, negative = inhibition [5] 6.11% | Potency [6] > 46 µM | Potency [7] | Potency [8] | Potency [12] | Potency [9] | Potency [13] | Potency [14] | outcome [11]

O=C(c1cccc(F)c1)N1CCC2(CC1)CCN(c1ccc(-c3ccccc3)cc1)CC2
active: Potency [10] 12.6 µM
inactive: Potency [1] > 11.4 µM | activity change, negative = inhibition [2] 4.61% | Potency [3] | activity change, negative = inhibition [4] 0.978% | activity, negative = inhibition [5] -7.26% | Potency [6] > 46 µM | Potency [7] | Potency [8] | Potency [9] | outcome [11]

CC(=O)N1CCC2(CCCN(c3ncccn3)C2)CC1
inactive: Potency [1] > 11.4 µM | activity change, negative = inhibition [2] -18.1% | Potency [3] | activity change, negative = inhibition [4] 4.89% | activity, negative = inhibition [5] -2.74% | Potency [6] > 46 µM | Potency [7] | Potency [8] | outcome [11]

COC(=O)N1CCC2(CC1)CN(C(=O)Nc1ccc(OC)cc1)C2
inactive: Potency [1] > 11.4 µM | activity change, negative = inhibition [2] -27.1% | Potency [3] | activity change, negative = inhibition [4] 14.1% | activity, negative = inhibition [5] -0.967% | Potency [6] > 46 µM | Potency [7] | Potency [8] | outcome [11]

COc1ccc(C(=O)N2CCC3(CCCN(C)C3)CC2)cc1
inactive: Potency [1] > 11.4 µM | activity change, negative = inhibition [2] 2.83% | Potency [3] | activity change, negative = inhibition [4] 0.644% | activity, negative = inhibition [5] -7.5% | Potency [6] > 46 µM | Potency [7] | Potency [8] | outcome [11]

Cn1cccc1C(=O)N1CCC2(CC1)CCN(c1ncccn1)CC2
inactive: Potency [1] > 11.4 µM | activity change, negative = inhibition [2] 0.908% | Potency [3] | activity change, negative = inhibition [4] 5.08% | activity, negative = inhibition [5] -4.72% | Potency [6] > 46 µM | Potency [7] | Potency [8] | Potency [9] | outcome [11]

O=C(c1cccc(F)c1)N1CCC[C@@]2(CCN(c3cccc(-c4ccccc4)c3)C2)C1
active: Potency [3] 15.8 µM | Potency [9] 7.94 µM
inactive: Potency [1] > 11.4 µM | activity change, negative = inhibition [2] 4.68% | activity change, negative = inhibition [4] -14.4% | activity, negative = inhibition [5] -5.9% | Potency [6] > 46 µM | Potency [7] | Potency [8] | Potency [10] | outcome [11]

O=C(Nc1ccccc1)N1CCC2(CC1)CCN(C(=O)c1cccc(F)c1)CC2
active: Potency [3] 10 µM | Potency [10] 12.6 µM
inactive: Potency [1] > 11.4 µM | activity change, negative = inhibition [2] 2.8% | activity change, negative = inhibition [4] 14.6% | activity, negative = inhibition [5] -12.9% | Potency [6] > 46 µM | Potency [7] | Potency [8] | Potency [9] | activation [15] -13.7% | outcome [11]
